# Assay results as given in the supplement of paper PMC11001985.
# Unmarked numbers belong to inactive results.
# Compound: C#CCNC(=O)CCSSCCC(=O)NCCc1ccc(C=O)c(C=O)c1
# Test: lysine labeling ratio R10:1 (500 µM / 50 µM probe), SILAC-ABPP in living cells; higher = lower intrinsic lysine reactivity toward the probe, active = 2 or less
# Conditions: HeLa; probe concentrations 500 vs 50 µM
# How it was run: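 For each lysine, R is the median over forward and reverse replicates of the filtered median MS1 peptide ratio of high probe to low probe. The probe, an alkyne-tagged, disulfide-linked lysine probe, was given at 500 µM or 50 µM to living SILAC light and heavy HeLa cells in PBS at room temperature, with label swaps. Values are capped at 20.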
# UniProt Q9Y6N7, sequence (Q9Y6N7 whole entry): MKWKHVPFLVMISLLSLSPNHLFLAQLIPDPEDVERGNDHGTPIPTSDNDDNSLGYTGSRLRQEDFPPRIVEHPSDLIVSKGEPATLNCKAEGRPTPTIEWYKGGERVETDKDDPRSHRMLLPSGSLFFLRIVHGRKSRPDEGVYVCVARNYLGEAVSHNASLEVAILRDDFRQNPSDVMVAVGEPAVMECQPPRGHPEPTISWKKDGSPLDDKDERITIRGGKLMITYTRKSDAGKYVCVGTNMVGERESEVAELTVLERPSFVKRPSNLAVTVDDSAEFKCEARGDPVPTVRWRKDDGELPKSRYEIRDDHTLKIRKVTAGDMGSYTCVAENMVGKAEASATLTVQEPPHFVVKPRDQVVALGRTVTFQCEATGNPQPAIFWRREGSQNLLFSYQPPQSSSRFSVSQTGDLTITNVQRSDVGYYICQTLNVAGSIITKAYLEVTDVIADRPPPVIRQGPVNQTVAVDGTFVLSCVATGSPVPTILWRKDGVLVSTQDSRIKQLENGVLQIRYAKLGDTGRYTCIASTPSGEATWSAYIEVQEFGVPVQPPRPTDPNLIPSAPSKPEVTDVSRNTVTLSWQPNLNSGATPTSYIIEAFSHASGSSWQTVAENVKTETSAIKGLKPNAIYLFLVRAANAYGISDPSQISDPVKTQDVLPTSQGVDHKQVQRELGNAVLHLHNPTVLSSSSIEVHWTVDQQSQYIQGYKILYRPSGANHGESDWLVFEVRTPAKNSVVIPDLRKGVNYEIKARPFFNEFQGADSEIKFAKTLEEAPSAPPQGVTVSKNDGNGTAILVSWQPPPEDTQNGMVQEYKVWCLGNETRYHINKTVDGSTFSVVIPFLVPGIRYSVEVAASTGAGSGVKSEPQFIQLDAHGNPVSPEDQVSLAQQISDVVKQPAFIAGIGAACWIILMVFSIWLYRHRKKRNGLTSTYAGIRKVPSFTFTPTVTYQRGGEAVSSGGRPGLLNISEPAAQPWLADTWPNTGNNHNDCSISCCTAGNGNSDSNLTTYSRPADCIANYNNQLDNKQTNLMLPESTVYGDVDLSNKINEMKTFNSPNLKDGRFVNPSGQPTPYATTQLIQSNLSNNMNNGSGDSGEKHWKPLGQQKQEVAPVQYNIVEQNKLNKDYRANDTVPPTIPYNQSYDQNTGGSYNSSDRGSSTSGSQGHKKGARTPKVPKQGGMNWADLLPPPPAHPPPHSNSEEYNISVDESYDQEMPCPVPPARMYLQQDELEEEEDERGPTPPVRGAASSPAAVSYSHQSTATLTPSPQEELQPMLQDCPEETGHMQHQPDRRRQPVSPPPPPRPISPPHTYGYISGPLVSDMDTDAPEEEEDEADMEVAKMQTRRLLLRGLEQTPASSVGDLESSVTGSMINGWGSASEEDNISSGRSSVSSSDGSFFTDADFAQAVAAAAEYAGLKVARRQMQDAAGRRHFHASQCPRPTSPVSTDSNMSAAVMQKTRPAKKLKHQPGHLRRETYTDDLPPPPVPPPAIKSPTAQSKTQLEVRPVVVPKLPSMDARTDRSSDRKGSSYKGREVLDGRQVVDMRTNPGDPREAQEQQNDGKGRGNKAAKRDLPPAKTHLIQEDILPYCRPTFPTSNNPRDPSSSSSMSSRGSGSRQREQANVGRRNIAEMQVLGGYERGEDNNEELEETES
# UniProt Q5T9A4, sequence (Q5T9A4 whole entry): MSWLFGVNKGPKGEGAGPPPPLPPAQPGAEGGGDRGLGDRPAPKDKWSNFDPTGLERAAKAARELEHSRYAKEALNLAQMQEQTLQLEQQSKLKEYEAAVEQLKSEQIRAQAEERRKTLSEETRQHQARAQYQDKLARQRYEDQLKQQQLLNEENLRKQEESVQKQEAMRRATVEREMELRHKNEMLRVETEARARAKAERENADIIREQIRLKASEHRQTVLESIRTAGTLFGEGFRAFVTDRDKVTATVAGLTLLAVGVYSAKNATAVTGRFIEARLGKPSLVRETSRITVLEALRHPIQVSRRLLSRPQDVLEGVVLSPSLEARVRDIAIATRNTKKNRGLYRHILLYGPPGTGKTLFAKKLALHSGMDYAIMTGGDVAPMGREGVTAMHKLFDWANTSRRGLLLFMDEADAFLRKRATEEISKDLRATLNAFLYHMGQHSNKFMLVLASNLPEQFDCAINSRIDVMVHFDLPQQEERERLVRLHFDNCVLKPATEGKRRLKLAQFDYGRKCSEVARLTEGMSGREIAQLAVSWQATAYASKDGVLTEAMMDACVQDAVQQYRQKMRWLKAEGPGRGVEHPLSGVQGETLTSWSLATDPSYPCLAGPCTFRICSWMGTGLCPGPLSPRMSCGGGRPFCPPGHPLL
# UniProt Q8WWI5, sequence (Q8WWI5 whole entry): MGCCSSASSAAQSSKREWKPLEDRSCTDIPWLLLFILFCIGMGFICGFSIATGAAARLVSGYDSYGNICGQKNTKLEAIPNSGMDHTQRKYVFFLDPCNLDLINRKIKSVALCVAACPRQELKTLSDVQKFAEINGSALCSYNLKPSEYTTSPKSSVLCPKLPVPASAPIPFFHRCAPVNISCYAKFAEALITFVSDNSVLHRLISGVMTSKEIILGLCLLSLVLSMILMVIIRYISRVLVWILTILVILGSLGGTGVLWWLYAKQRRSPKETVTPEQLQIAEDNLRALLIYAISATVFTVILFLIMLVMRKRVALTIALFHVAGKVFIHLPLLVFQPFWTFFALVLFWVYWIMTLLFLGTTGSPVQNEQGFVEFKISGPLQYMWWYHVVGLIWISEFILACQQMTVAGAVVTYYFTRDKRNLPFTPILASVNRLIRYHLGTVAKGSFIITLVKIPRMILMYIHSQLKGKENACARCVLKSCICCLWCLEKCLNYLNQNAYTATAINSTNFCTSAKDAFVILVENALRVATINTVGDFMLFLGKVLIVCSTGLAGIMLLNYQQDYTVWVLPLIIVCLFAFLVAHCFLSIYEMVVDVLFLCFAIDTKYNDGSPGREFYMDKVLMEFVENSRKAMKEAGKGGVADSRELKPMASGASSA
# UniProt P50454, sequence (P50454 whole entry): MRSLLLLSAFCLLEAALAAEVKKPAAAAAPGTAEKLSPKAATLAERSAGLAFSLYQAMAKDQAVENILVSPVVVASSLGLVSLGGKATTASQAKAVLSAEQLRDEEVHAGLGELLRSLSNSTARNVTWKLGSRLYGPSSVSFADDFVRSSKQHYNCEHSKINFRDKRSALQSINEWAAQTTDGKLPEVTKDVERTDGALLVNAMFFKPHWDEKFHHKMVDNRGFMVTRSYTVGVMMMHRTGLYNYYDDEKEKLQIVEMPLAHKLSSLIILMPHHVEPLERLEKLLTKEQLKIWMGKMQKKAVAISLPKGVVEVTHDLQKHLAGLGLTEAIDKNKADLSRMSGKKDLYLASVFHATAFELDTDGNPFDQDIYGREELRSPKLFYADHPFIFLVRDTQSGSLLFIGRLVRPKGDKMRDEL
# UniProt Q9P0L0, sequence (Q9P0L0 whole entry): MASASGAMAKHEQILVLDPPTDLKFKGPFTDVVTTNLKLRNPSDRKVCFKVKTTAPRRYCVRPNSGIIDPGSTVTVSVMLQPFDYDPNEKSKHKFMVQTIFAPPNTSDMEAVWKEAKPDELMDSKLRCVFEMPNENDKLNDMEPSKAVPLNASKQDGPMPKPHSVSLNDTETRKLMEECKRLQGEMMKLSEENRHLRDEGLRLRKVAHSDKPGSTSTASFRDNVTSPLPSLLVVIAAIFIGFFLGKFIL
# UniProt P22234, sequence (P22234 whole entry): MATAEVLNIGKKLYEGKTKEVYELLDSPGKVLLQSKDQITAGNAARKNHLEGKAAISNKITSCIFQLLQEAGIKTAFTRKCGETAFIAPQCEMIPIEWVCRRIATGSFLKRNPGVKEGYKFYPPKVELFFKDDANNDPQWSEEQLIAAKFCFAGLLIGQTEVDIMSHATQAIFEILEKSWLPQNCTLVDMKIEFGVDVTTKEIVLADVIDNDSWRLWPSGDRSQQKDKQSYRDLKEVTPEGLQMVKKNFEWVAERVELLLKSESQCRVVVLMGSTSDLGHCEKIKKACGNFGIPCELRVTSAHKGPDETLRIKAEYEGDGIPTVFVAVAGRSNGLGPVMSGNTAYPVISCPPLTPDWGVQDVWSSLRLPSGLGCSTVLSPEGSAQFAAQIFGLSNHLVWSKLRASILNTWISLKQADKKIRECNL
# UniProt Q14697, sequence (Q14697 whole entry): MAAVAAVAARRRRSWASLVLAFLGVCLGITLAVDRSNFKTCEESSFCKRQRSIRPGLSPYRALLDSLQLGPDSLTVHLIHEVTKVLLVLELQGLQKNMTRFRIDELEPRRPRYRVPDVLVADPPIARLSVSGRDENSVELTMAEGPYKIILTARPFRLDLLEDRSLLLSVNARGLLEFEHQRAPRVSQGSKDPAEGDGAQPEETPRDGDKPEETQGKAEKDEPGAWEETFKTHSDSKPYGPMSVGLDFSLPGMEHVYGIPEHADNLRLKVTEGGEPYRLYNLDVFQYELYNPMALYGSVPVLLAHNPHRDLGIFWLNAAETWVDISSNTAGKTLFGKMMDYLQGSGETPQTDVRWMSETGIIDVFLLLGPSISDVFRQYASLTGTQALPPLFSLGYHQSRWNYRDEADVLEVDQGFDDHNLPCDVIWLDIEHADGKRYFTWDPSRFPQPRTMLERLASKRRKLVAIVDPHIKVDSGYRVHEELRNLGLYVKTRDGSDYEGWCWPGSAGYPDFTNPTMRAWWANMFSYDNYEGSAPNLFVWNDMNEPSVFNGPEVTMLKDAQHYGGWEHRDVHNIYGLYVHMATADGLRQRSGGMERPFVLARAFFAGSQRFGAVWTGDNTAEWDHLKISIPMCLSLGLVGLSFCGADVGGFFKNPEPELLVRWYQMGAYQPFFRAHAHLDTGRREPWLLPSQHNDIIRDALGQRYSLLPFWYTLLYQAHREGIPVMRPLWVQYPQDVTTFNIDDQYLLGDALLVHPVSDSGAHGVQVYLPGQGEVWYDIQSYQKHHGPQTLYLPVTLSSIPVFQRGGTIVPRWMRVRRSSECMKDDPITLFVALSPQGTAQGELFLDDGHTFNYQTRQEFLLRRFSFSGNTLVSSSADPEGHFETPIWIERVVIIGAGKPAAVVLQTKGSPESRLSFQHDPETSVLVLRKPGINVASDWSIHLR
row,Target,lysine labeling ratio R10:1
1,CD109 (lysine site: K1105) (UniProt Q6YHK3),1.09 (active)
2,CCDC124 (lysine site: K94) (UniProt Q96CT7),4.68
3,RPS3A (lysine site: K63) (UniProt P61247),1.79 (active)
4,VAPA (lysine site: K188) (UniProt Q9P0L0),1.99 (active)
5,SPTAN1 (lysine site: K1141) (UniProt Q13813),17.4
6,FH (lysine site: K80) (UniProt P07954),1.86 (active)
7,UniProt P09758 (lysine site: K231),4.22
8,UniProt P62829 (lysine site: K123),0.877 (active)
9,GANAB (lysine site: K48) (UniProt Q14697),3.47
10,UniProt P49591 (lysine site: K12),0.947 (active)
11,PDIA3 (lysine site: K347) (UniProt P30101),5.72
12,PDIA4 (lysine site: K582) (UniProt P13667),2.17
13,CD82 (lysine site: K114) (UniProt P27701),0.977 (active)
14,SLC44A1 (lysine site: K75) (UniProt Q8WWI5),2.45
15,PLOD2 (lysine site: K486) (UniProt O00469),2.27
16,MYO1C (lysine site: K404) (UniProt O00159),1.66 (active)
17,LDLR (lysine site: K596) (UniProt P01130),1.28 (active)
18,NUMA1 (lysine site: K573) (UniProt Q14980),1.46 (active)
19,LAMA5 (lysine site: K113) (UniProt O15230),4.71
20,UniProt Q8WXI7 (lysine site: K13246),5.01

row,Target,lysine labeling ratio R10:1
1,DYNC1H1 (lysine site: K2286) (UniProt Q14204),1.93 (active)
2,G6PD (lysine site: K360) (UniProt P11413),2.07
3,WASF2 (lysine site: K109) (UniProt Q9Y6W5),1.24 (active)
4,XRCC6 (lysine site: K238) (UniProt P12956),0.959 (active)
5,TGFBR3 (lysine site: K672) (UniProt Q03167),0.83 (active)
6,ROBO1 (lysine site: K733) (UniProt Q9Y6N7),5.78
7,GDI2 (lysine site: K435) (UniProt P50395),4.66
8,FLNA (lysine site: K2417) (UniProt P21333),4.07
9,GHITM (lysine site: K76) (UniProt Q9H3K2),4.44
10,NECTIN3 (lysine site: K301) (UniProt Q9NQS3),1.83 (active)
11,UniProt Q8WXI7 (lysine site: K12467),5.1
12,UniProt Q16363 (lysine site: K682),1.54 (active)
13,F11R (lysine site: K178) (UniProt Q9Y624),5.39
14,PAICS (lysine site: K304) (UniProt P22234),4.39
15,FN1 (lysine site: K2354) (UniProt P02751),6.78
16,SERBP1 (lysine site: K76) (UniProt Q8NC51),1.17 (active)
17,UniProt P08727 (lysine site: K168),4.76
18,SERPINH1 (lysine site: K160) (UniProt P50454),2.81
19,HNRNPU (lysine site: K592) (UniProt Q00839),2.21
20,ATAD3B (lysine site: K183) (UniProt Q5T9A4),1.8 (active)
